What all share (details): modulator concentration 10 µM
In assay [1] the test system is RAW-Dual (murine macrophage reporter line). Briefly: NF-kB reporter (SEAP) activity fold change vs agonist alone; higher = enhanced NF-kB activity. In outline:
(§1)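 RAW-Dual murine macrophage reporter cells were seeded at 50 000 per well in 384-well plates and pre-incubated 1 hour at 37 °C with compound pin-transferred to 10 μM final. After 1 hour, a PRR agonist was added and cells incubated overnight. Supernatant NF-κB (SEAP, QUANTI-Blue, 620 nm absorbance) and IRF (Lucia luciferase, QUANTI-Luc, luminescence) signals were divided by the mean agonist-only control on the same plate to give fold change. Two replicate plates were averaged, with errors by propagation.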

For assay [2] the test system is unchanged. Briefly: IRF reporter (Lucia luciferase) activity fold change vs agonist alone; higher = enhanced IRF activity. In outline: as §1
The test system is the same in assay [3]. The assay can be described thus: viability score (confluency relative to resting cells, overnight) (fraction); higher = more viable, active = viable (0.7 or more). In outline:
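A compound met the cutoff when both of two confluency masks exceeded 70% of resting cells. Those masks were made with IncuCyte software from IncuCyte images of RAW-Dual macrophages treated overnight at 10 μM final. This is the basis of the viability score, which is confluency relative to resting cells.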

Setting [4] is: agonist: CpG ODN 1826 0.5 ug/mL.

The values below come from the supplement of paper PMC10646978.

The structures appear in SMILES notation. ± gives the standard deviation.

For the compound `CCC(C)(C)C(=O)O[C@H]1C[C@@H](C)C=C2C=C[C@H](C)[C@H](CC[C@@H]3C[C@@H](O)CC(=O)O3)[C@H]21`, the NF-kB reporter in assay [1] (setting [4]) is 2.33 ± 0.12; in assay [1] (agonist: LPS 0.1 ug/mL) it was 1.54 ± 0.13; in assay [1] (agonist: MPLA […]) it was 1.82 ± 0.084. Besides, the results for the IRF reporter in assay [2] (agonist: 3'3'-cGAMP 10 ug/mL), in assay [2] (agonist: LPS 0.1 ug/mL) and in assay [2] (agonist: MPLA […]) were 0.599 ± 0.061, 0.747 ± 0.062 and 0.639 ± 0.17, respectively. The viability score in assay [3] is 0.219 (inactive).

As for `O=C(Nc1cccnc1)c1ccc(OC2CCOCC2)nc1`, the results for the NF-kB reporter in assay [1] (setting [4]), in assay [1] (agonist: LPS 0.1 ug/mL) and in assay [1] (agonist: MPLA […]) were 1.08 ± 0.37, 0.97 ± 0.06 and 1 ± 0.063, respectively. The IRF reporter was 0.912 ± 0.046 in assay [2] (agonist: 3'3'-cGAMP 10 ug/mL), 1.05 ± 0.13 in assay [2] (agonist: LPS 0.1 ug/mL) and 1.3 ± 0.14 in assay [2] (agonist: MPLA […]). In assay [3], the viability score was 0.99 (active).

With `O=C(Nc1ccc(S(=O)(=O)Nc2nccs2)cc1)c1c(F)cccc1F`, the NF-kB reporter in assay [1] (setting [4]) came to 0.984 ± 0.1; in assay [1] (agonist: LPS 0.1 ug/mL) it was 1.02 ± 0.058; in assay [1] (agonist: MPLA […]), 0.922 ± 0.06. In addition, the IRF reporter in assay [2] (agonist: 3'3'-cGAMP 10 ug/mL) worked out at 0.982 ± 0.026; in assay [2] (agonist: LPS 0.1 ug/mL), 1.52 ± 0.23; in assay [2] (agonist: MPLA […]), 1.14 ± 0.1. The viability score in assay [3] is 1.01 (active).

Regarding `O=C(NCC(O)(c1ccccc1)C(F)(F)F)c1ccc(Br)o1` (centres undefined), the NF-kB reporter in assay [1] (setting [4]) turned out to be 0.943 ± 0.054; in assay [1] (agonist: LPS 0.1 ug/mL), 0.86 ± 0.12; in assay [1] (agonist: MPLA […]), 0.929 ± 0.036. Moreover, the IRF reporter in assay [2] (agonist: 3'3'-cGAMP 10 ug/mL) came out at 0.858 ± 0.038; in assay [2] (agonist: LPS 0.1 ug/mL) it was 1.04 ± 0.065; in assay [2] (agonist: MPLA […]), 1.05 ± 0.15. In assay [3], the viability score was 0.948 (active).

In the case of `CC1C(C#N)=C(N)OC2=C1C(=O)CC(C)(C)C2` (centres undefined), the NF-kB reporter came to 1.01 ± 0.083 in assay [1] (setting [4]), 0.965 ± 0.12 in assay [1] (agonist: LPS 0.1 ug/mL) and 0.96 ± 0.09 in assay [1] (agonist: MPLA […]). Also, the IRF reporter in assay [2] (agonist: 3'3'-cGAMP 10 ug/mL) was 0.917 ± 0.072; in assay [2] (agonist: LPS 0.1 ug/mL), 1.28 ± 0.23; in assay [2] (agonist: MPLA […]), 1.47 ± 0.35. Besides, the viability score in assay [3] is 1.02 (active).

As to `CCN(CC)CCOC(=O)C(c1ccccc1)c1ccccc1` [Prestw-75], the NF-kB reporter in assay [1] (setting [4]) was 0.712 ± 0.11; in assay [1] (agonist: LPS 0.1 ug/mL) it was 1.14 ± 0.14; in assay [1] (agonist: MPLA […]), 1.91 ± 0.9. Further, the IRF reporter in assay [2] (agonist: 3'3'-cGAMP 10 ug/mL) turned out to be 1.2 ± 0.038; in assay [2] (agonist: LPS 0.1 ug/mL), 0.922 ± 0.09; in assay [2] (agonist: MPLA […]) it was 1.09 ± 0.12. Besides, the viability score in assay [3] was 0.91 (active).

As to `Cc1cccc(Cn2c(=O)c3nscc3n(Cc3ccc(F)c(F)c3)c2=O)c1`, the NF-kB reporter in assay [1] (setting [4]) was 1.14 ± 0.099; in assay [1] (agonist: LPS 0.1 ug/mL), 1.09 ± 0.087; in assay [1] (agonist: MPLA […]) it was 1.21 ± 0.11. For the same compound, the IRF reporter came to 0.997 ± 0.048 in assay [2] (agonist: 3'3'-cGAMP 10 ug/mL), 1.01 ± 0.093 in assay [2] (agonist: LPS 0.1 ug/mL) and 0.899 ± 0.22 in assay [2] (agonist: MPLA […]). The viability score in assay [3] was 0.995 (active).

Take `COc1ccc(C2Nc3ccccc3-c3nnc(SCc4ccc(C)cc4)nc3O2)cc1C` (centres undefined): the NF-kB reporter in assay [1] (setting [4]) was found to be 0.964 ± 0.079; in assay [1] (agonist: LPS 0.1 ug/mL), 1.07 ± 0.086; in assay [1] (agonist: MPLA […]) it was 0.919 ± 0.04. Further, the figures for the IRF reporter in assay [2] (agonist: 3'3'-cGAMP 10 ug/mL), in assay [2] (agonist: LPS 0.1 ug/mL) and in assay [2] (agonist: MPLA […]) were 0.961 ± 0.13, 0.992 ± 0.041 and 1.06 ± 0.15, respectively. For the same compound, in assay [3], the viability score was 1 (active).

Regarding `O=C(NNC(=O)c1sc2cc(F)ccc2c1Cl)Nc1ccc(Cl)cc1`, the results for the NF-kB reporter in assay [1] (setting [4]), in assay [1] (agonist: LPS 0.1 ug/mL) and in assay [1] (agonist: MPLA […]) were 1.02 ± 0.081, 0.995 ± 0.086 and 1.05 ± 0.053, respectively. For the same compound, the IRF reporter is 0.926 ± 0.15 in assay [2] (agonist: 3'3'-cGAMP 10 ug/mL), 1.02 ± 0.048 in assay [2] (agonist: LPS 0.1 ug/mL) and 1.12 ± 0.091 in assay [2] (agonist: MPLA […]). Further, in assay [3], the viability score is 1 (active).

On to `CC1CN(C2=NC(=O)C(=Cc3ccc(-c4ccccc4Cl)o3)S2)CC(C)O1` (centres undefined), for which the NF-kB reporter in assay [1] (setting [4]) was found to be 0.495 ± 0.054; in assay [1] (agonist: LPS 0.1 ug/mL) it was 0.841 ± 0.053; in assay [1] (agonist: MPLA […]) it was 0.943 ± 0.089. Further, the IRF reporter in assay [2] (agonist: 3'3'-cGAMP 10 ug/mL) is 0.813 ± 0.053; in assay [2] (agonist: LPS 0.1 ug/mL) it was 1.34 ± 0.12; in assay [2] (agonist: MPLA […]), 1.44 ± 0.15. Also, in assay [3], the viability score was 1.02 (active).

As for `CCc1nc(N)nc(N)c1-c1ccc(Cl)cc1`, the NF-kB reporter in assay [1] (setting [4]) stood at 1.23 ± 0.11; in assay [1] (agonist: LPS 0.1 ug/mL), 1.07 ± 0.054; in assay [1] (agonist: MPLA […]), 1.03 ± 0.054. In addition, the IRF reporter in assay [2] (agonist: 3'3'-cGAMP 10 ug/mL) came out at 0.941 ± 0.052; in assay [2] (agonist: LPS 0.1 ug/mL) it was 0.974 ± 0.07; in assay [2] (agonist: MPLA […]), 0.865 ± 0.075. Further, the viability score in assay [3] is 0.964 (active).

As for `COC(=O)N[C@H](C(=O)N1CCC[C@H]1c1ncc(-c2ccc(-c3ccc(-c4cnc([C@@H]5CCCN5C(=O)[C@@H](NC(=O)OC)C(C)C)[nH]4)cc3)cc2)[nH]1)C(C)C`, the NF-kB reporter in assay [1] (setting [4]) was determined as 0.724 ± 0.098; in assay [1] (agonist: LPS 0.1 ug/mL) it was 1.17 ± 0.46; in assay [1] (agonist: MPLA […]), 1.22 ± 0.074. Moreover, the IRF reporter in assay [2] (agonist: 3'3'-cGAMP 10 ug/mL) was determined as 0.757 ± 0.12; in assay [2] (agonist: LPS 0.1 ug/mL), 1.52 ± 0.3; in assay [2] (agonist: MPLA […]), 4.38 ± 1.3. For the same compound, the viability score in assay [3] is 0.987 (active).
